# Records with an inconclusive call do not appear. Unmarked numbers belong to inactive results. Active and inactive are the calls of the source. Calls come from the whole dose curve; as a rule, active = well fitted inhibition curve with a large enough effect; inconclusive = small, poorly fitted or top-dose-only effect; inactive = no such curve, though single readings can be large or run the other way.
# Assay: qHTS to identify inhibitors of the type 1 interferon - major histocompatibility complex class I in skeletal muscle: Secondary screen by immunofluorescence; note: nearly all actives have a fitted effect of over 70% in size;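 for activity change, negative = inhibition: digitonin at 100 µM served as the cytotoxic control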
# Settings: C25cl48 myoblasts, IFN-b induced HLA-ABC immunofluorescence, 24 h, Viability; series mostly up to 49.8 µM; activity change, negative = inhibition: at the top concentration
# Description: Assay Submitter (PI): Travis B. Kinder Ph.D. & James Inglese Ph.D. Assay Development and Screening Technology Laboratory (ADST) National Center for Advancing Translational Sciences (NCATS), Rockville, MD National Institute of Health (NIH), Bethesda, Maryland Idiopathic inflammatory myopathies, collectively referred to as myositis, are a group of rare autoimmune diseases characterized by skeletal muscle inflammation, weakness, and usually accompanied by systemic pathologies of the skin, lungs, or vasculature. Current immunosuppressive therapies and glucocorticoids are often not curative and are accompanied by harsh side effects, especially in children with juvenile myositis. We initiated a drug repurposing and development program to identify more targeted, less toxic therapeutics to treat myositis. Although its cause is not known, muscle from a subset of patients have an abundance of the inflammatory type 1 interferon (IFN) and a down-stream product major histocompatibility complex class I (MHC class I), which are both thought to contribute to damage and weakness. We conducted quantitative high throughput screening (qHTS) on 6,576 compounds (4,679 unique) through a series of cell-based assays to identify those that inhibit the IFN-stimulated expression of MHC class I in muscle precursor cells (myoblasts). The compound identification and evaluation strategy utilized a primary screen with reporter-tagged MHC class I in genome-engineered myoblasts, ATP content counter screen for viability, HLA-ABC immunofluorescence secondary screen, and HLA-B RT-qPCR tertiary screen. To verify activity of compounds identified by qHTS in HLA-B HiBit reporter cells, compounds were assayed by high throughput HLA-ABC immunofluorescence. Briefly, 216 compounds identified from primary and counter screening as inhibitory with minimal cytotoxicity were dispensed into black/clear bottom […] using acoustic dispensing in an 11-point, 1:3 titration with a high final concentration of 50 uM. Normal immortalized human myoblasts C25cl48 were added to the plates with 4.0 ng/ml human IFN-beta for 24 hours, fixed, stained by immunofluorescence for HLA-ABC protein, nuclei, and cell body, and analyzed by laser scanning cytometry as described by Auld et al., 2006. References: Auld DS, Johnson RL, Zhang Y, Veith H, Jadhav A, Yasgar A, Simeonov A, Zheng W, Martinez ED, Westwick JK, Austin CP, Inglese J. 2006. Fluorescent protein-based cellular assays analyzed by laser-scanning microplate cytometry in 1536-well plate format. Methods Enzymol 414:566-89. doi:10.1016/S0076-6879(06)14029-X
# PROTOCOL TABLE (as described by Inglese et al., 2007) SEQUENCE No. (e.g., 1, 2, 3, etc.); […] (e.g., Cells, Incubation, Reagent, etc.); VALUE; DESCRIPTION 0; Compounds; 25 nl; Follow-up compounds dispensed at 25 nl/well with Labcyte Echo 655 acoustic dispenser in triplicate Aurora ChemLib 1536K black/clear bottom, low base, TC 1536-well plates (00019324). Also dispensed 25 nl/well DMSO control, ruxolitinib IFN-b inhibitor control titration, and digitonin cytotoxic control 1a; Cells; 5 uL; Multidrop Combi (Thermo Scientific) to seed 125 cells/well into eight plates in 5 ul/well of iHSKM growth medium (GM) without dexamethasone into columns 1+2. Add metal lids with gas-exchange holes 1b; Cells; 5 uL; Multidrop Combi (Thermo Scientific) to seed 125 cells/well into eight plates in 5 ul/well of iHSKM GM without dexamethasone + 4 ng/ml IFN-b into columns 3 - 48. […]
# % is set by controls: 0 for no effect and ±100 for the full control effect; potency is the fitted concentration of half-maximal effect.
Structure (SMILES),"activity change, negative = inhibition",Potency
C/C1=C/C[C@@H](/C(C)=C/c2csc(C)n2)OC(=O)C[C@H](O)C(C)(C)C(=O)[C@H](C)[C@@H](O)[C@@H](C)CCC1,-13.6%,
Cc1sc2c(c1C)C(c1ccc(Cl)cc1)=N[C@@H](CC(N)=O)c1nnc(C)n1-2,5.41%,
CC(C)(C)c1cc(C=C(C#N)C#N)cc(C(C)(C)C)c1O,2.35%,
CC[C@@]1(O)C(=O)OCc2c1cc1n(c2=O)Cc2cc3ccccc3nc2-1,,inactive
O=C1/C(=C\c2ccccc2)C[C@@]2(O)[C@H]3Cc4ccc(O)c5c4[C@@]2(CCN3CC2CC2)[C@H]1O5,,10.2 µM (active)
C/C(=C\c1csc(C)n1)[C@@H]1C[C@@H]2O[C@]2(C)CCC[C@H](C)[C@H](O)[C@@H](C)C(=O)C(C)(C)[C@@H](O)CC(=O)O1,-0.361%,
CC(=O)OC[C@H]1O[C@@H]([S-])[C@H](OC(C)=O)[C@@H](OC(C)=O)[C@@H]1OC(C)=O.CC[PH+](CC)CC.[Au],,1.62 µM (active)
O=c1[nH]c2ccc(Cl)cc2c(N[C@@H]2CN3CCC2CC3)c1-c1nc2ccccc2[nH]1,,4.58 µM (active)
CC(C)(O)/C=C\C(=O)[C@](C)(O)[C@H]1[C@H](O)C[C@]2(C)[C@@H]3CC=C4[C@@H](C=C(O)C(=O)C4(C)C)[C@]3(C)C(=O)C[C@@]12C,,16.2 µM (active)
Cc1[nH]ncc1-c1cc2nc([C@@H]3CC4CCN3CC4)[nH]c(=O)c2s1,6.86%,
COc1cccc2c1C(=O)c1c(O)c3c(c(O)c1C2=O)C[C@@](O)(C(=O)CO)CC3OC1CC(N2CCOC(OC)C2)C(O)C(C)O1 (stereo not given in full),1.3%,
CC(C)[C@]12O[C@H]1[C@@H]1O[C@@]13[C@@]1(C)CCC4=C(COC4=O)[C@@H]1C[C@@H]1O[C@@]13C2=O,3.97%,
Cc1sc2c(c1C)C(c1ccc(Cl)cc1)=N[C@@H](CC(=O)Nc1ccc(O)cc1)c1nnc(C)n1-2,23.5%,
COC(=O)[C@]12CCC(C)(C)C[C@H]1[C@H]1C(=O)C=C3[C@@]4(C)C=C(C#N)C(=O)C(C)(C)[C@@H]4CC[C@@]3(C)[C@]1(C)CC2,,3.64 µM (active)
Cc1sc2c(c1C)C(c1ccc(Cl)cc1)=N[C@@H](CC(=O)OC(C)(C)C)c1nnc(C)n1-2,31.9%,
COC(=O)[C@@]12OC[C@]34[C@H]([C@@H](O)[C@@H]1O)[C@@]1(C)CC(=O)C(O)=C(C)[C@@H]1C[C@H]3OC(=O)[C@H](OC(=O)/C=C(\C)C(C)C)[C@@H]24,3.25%,
CC1(C)CC[C@]2(NC(=O)C(C)(F)F)CC[C@]3(C)[C@H](C(=O)C=C4[C@@]5(C)C=C(C#N)C(=O)C(C)(C)[C@@H]5CC[C@]43C)[C@@H]2C1,,4.08 µM (active)
C[C@@H]1O[C@@H](O[C@@H]2C=C3CC[C@@H]4[C@H](CC[C@]5(C)[C@@H](c6ccc(=O)oc6)CC[C@]45O)[C@@]3(C)CC2)[C@H](O)[C@H](O)[C@H]1O,14.8%,
CCn1cnc2c(Nc3cccc(Cl)c3)nc(N[C@@H]3CCCC[C@@H]3N)nc21,,25.7 µM (active)
CC1=C(O)C(=O)C=C2C1=CC=C1[C@@]2(C)CC[C@@]2(C)[C@@H]3C[C@](C)(C(=O)O)CC[C@]3(C)CC[C@]12C,,5.76 µM (active)
C=C(C)[C@@H]1CCC(C)=C[C@H]1c1c(O)cc(CCCCC)cc1O,,25.7 µM (active)
CN(C)c1cc2c(cc1Sc1nc3c(N)nccc3n1CCNCC(C)(C)C)OCO2,3.61%,
C[C@@H]1O[C@@H](O[C@H]2C[C@@H](O)[C@]3(CO)[C@H]4[C@H](O)C[C@]5(C)[C@@H](C6=CC(=O)OC6)CC[C@]5(O)[C@@H]4CC[C@]3(O)C2)[C@H](O)[C@H](O)[C@H]1O,1.82%,
O=[N+]([O-])/C=C/c1ccc2c(c1)OCO2,,11.5 µM (active)
CC(C)[C@]12O[C@H]1[C@@H]1O[C@]13[C@]1(O[C@H]1C[C@H]1C4=C(CC[C@@]13C)C(=O)OC4)[C@@H]2O,7.8%,

# Reference: PubChem BioAssay AID1347414 (National Center for Advancing Translational Sciences (NCATS), 2020)
